The results in this text go back to ChEMBL document CHEMBL1961873, “Compounds: GSK PKIS; Assays: Nanosyn kinase panel” (2012).

For assay [1], the target named is T1, Ephrin type-B receptor 2 (Homo sapiens) (UniProt P29323).
T1 sequence (whole entry): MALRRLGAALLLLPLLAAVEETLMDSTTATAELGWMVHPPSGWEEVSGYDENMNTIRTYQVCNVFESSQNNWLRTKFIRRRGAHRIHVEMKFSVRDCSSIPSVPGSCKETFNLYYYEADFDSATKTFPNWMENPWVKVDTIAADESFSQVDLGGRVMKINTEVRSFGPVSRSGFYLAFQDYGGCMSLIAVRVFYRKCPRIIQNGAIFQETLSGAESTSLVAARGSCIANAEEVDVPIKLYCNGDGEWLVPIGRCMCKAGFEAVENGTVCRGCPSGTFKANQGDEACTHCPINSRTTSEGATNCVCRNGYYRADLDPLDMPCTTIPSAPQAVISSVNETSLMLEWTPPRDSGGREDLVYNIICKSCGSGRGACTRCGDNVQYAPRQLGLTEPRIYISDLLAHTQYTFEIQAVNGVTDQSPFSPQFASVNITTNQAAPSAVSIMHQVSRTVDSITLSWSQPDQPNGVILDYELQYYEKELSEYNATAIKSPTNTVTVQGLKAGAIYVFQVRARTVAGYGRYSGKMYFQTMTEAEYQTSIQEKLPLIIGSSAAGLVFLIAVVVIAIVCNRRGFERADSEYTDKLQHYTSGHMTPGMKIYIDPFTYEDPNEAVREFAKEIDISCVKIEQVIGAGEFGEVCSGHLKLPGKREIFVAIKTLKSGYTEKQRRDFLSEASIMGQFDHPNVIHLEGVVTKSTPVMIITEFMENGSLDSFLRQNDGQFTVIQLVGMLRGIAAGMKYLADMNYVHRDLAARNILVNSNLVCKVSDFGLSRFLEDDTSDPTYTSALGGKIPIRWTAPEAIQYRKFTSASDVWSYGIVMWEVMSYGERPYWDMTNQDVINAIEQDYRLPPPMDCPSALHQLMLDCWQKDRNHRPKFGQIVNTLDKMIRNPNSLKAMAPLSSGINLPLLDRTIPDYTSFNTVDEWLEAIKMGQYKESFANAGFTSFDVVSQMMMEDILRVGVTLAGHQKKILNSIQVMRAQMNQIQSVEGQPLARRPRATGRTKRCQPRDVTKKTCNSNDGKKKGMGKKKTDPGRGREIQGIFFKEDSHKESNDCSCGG
To be noted: at 1 µM.

The target of assay [2] is T2, Ephrin type-B receptor 3 (Homo sapiens) (UniProt P54753).
T2 sequence (whole entry): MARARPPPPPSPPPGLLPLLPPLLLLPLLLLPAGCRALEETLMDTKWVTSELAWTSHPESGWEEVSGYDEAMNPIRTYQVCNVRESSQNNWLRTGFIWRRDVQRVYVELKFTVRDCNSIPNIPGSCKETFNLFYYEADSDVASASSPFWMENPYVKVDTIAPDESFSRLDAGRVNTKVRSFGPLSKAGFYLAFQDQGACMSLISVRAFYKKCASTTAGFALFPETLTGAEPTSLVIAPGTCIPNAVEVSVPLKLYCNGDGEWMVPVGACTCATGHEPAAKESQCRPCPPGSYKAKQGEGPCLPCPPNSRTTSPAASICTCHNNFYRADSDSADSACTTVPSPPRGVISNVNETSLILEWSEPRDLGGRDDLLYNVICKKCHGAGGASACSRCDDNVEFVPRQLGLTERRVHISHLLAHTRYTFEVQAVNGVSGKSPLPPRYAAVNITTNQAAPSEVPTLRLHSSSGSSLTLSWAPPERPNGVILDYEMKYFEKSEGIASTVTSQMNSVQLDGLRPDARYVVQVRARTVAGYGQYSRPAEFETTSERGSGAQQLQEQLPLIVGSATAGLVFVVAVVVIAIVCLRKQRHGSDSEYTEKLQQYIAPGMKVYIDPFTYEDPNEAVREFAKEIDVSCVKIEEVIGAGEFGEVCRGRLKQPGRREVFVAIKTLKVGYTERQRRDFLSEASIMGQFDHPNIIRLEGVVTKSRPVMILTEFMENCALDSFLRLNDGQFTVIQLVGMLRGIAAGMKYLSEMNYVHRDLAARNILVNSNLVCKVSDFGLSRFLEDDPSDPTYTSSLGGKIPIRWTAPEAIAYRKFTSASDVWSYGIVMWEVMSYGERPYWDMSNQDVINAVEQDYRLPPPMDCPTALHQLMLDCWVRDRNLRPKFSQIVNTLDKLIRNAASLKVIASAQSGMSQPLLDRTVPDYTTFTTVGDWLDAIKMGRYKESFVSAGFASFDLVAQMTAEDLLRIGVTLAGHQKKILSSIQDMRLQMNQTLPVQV
The settings on record: at 0.1 µM.

The target of assay [3] is T2, Ephrin type-B receptor 3 (Homo sapiens). To be noted: at 1 µM.
Assay [4] addresses T3, Ephrin type-B receptor 4 (Homo sapiens) (UniProt P54760).
T3 sequence (whole entry): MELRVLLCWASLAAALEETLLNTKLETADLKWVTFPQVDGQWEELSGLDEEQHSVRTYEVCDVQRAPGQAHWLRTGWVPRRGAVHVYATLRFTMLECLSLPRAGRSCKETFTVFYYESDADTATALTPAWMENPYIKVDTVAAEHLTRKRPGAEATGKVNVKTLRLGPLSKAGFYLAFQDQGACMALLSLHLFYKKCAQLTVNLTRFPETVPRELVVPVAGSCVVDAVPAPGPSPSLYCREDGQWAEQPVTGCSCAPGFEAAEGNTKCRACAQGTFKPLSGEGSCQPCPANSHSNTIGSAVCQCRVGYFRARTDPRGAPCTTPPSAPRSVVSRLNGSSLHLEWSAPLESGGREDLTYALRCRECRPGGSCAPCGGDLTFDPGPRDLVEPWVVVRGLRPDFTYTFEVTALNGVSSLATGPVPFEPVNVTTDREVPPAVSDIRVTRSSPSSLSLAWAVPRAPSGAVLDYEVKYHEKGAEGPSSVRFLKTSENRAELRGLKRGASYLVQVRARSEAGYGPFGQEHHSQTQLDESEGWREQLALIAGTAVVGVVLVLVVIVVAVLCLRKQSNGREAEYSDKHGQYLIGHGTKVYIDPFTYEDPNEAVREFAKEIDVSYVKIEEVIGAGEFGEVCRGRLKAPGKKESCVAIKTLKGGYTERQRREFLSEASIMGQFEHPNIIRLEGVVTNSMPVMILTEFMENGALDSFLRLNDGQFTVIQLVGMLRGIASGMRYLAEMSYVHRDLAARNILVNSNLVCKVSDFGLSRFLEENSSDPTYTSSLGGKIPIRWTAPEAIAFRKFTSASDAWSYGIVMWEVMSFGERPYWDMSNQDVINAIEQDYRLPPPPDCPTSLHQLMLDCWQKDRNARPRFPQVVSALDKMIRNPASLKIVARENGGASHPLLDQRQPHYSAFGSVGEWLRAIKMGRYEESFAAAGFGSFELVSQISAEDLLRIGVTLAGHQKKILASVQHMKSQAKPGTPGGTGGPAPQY
The settings on record: at 0.1 µM.

Assay [5] addresses T3, Ephrin type-B receptor 4 (Homo sapiens). To be noted: at 1 µM.
For assay [6], the target named is Receptor tyrosine-protein kinase erbB-2 (Homo sapiens) (UniProt P04626). The settings on record: at 0.1 µM.
The target is the same in assay [7]. To be noted: at 1 µM.
For assay [8], the target named is Receptor tyrosine-protein kinase erbB-4 (Homo sapiens) (UniProt Q15303). To be noted: at 0.1 µM.
The target is the same in assay [9]. The settings on record: at 1 µM.
The target of assay [10] is Tyrosine-protein kinase Fer (Homo sapiens) (UniProt P16591). The settings on record: at 0.1 µM.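 Further: reported figures are averaged percent inhibition of FER.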
Sequence of Tyrosine-protein kinase Fer (Homo sapiens) (P16591 whole entry, looked up): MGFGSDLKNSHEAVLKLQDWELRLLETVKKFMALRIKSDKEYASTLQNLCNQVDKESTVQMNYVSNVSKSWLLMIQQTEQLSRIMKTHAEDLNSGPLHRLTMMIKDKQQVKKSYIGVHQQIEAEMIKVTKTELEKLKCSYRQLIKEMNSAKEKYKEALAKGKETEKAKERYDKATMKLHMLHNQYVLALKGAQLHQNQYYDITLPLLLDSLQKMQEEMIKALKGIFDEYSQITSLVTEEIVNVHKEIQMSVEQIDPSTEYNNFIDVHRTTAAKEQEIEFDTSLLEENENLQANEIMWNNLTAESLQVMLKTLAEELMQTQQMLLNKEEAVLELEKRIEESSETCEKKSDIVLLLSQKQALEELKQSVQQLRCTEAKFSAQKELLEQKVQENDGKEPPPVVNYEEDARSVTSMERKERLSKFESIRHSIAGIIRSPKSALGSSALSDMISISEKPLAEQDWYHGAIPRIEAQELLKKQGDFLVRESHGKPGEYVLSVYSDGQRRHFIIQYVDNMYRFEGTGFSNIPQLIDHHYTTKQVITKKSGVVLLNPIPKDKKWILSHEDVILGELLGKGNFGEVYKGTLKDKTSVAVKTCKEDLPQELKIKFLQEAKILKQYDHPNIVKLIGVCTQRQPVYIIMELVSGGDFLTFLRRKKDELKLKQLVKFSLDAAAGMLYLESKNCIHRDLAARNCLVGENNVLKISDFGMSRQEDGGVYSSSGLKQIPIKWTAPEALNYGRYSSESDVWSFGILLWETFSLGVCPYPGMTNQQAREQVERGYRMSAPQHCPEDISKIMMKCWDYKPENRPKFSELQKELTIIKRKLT

Sequence of Receptor tyrosine-protein kinase erbB-2 (Homo sapiens) (P04626 whole entry): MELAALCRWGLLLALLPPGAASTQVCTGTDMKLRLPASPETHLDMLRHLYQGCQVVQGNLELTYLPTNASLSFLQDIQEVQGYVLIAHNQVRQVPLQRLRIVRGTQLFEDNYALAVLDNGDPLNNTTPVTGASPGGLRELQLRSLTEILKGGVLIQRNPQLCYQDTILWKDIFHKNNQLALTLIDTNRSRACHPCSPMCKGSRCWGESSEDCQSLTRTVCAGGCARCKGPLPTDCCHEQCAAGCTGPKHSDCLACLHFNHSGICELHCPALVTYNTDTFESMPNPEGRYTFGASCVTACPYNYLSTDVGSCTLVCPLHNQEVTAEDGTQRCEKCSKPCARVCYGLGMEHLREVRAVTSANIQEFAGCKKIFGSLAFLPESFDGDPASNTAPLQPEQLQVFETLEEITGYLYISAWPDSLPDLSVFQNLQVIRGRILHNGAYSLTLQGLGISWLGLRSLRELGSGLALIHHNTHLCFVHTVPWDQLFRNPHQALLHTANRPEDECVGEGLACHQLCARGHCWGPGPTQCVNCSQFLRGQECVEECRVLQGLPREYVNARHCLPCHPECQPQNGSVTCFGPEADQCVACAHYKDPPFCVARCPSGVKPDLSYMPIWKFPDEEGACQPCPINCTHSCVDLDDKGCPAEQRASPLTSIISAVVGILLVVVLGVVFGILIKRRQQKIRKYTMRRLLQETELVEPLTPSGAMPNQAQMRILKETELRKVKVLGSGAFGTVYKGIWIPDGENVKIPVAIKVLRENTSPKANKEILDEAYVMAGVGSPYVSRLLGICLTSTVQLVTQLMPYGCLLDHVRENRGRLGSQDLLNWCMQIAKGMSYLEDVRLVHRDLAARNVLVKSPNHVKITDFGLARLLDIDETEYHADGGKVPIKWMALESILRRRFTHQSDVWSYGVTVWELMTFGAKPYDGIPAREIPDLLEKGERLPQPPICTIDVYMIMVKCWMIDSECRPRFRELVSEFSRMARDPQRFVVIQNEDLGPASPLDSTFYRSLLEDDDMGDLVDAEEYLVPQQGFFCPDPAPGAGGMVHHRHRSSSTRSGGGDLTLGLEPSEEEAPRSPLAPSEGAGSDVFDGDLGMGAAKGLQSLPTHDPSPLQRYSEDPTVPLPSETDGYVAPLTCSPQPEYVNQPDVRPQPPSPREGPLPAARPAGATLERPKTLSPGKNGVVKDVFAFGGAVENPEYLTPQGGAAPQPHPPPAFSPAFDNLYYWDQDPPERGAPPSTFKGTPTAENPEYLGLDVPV
Sequence of Receptor tyrosine-protein kinase erbB-4 (Homo sapiens) (Q15303 whole entry): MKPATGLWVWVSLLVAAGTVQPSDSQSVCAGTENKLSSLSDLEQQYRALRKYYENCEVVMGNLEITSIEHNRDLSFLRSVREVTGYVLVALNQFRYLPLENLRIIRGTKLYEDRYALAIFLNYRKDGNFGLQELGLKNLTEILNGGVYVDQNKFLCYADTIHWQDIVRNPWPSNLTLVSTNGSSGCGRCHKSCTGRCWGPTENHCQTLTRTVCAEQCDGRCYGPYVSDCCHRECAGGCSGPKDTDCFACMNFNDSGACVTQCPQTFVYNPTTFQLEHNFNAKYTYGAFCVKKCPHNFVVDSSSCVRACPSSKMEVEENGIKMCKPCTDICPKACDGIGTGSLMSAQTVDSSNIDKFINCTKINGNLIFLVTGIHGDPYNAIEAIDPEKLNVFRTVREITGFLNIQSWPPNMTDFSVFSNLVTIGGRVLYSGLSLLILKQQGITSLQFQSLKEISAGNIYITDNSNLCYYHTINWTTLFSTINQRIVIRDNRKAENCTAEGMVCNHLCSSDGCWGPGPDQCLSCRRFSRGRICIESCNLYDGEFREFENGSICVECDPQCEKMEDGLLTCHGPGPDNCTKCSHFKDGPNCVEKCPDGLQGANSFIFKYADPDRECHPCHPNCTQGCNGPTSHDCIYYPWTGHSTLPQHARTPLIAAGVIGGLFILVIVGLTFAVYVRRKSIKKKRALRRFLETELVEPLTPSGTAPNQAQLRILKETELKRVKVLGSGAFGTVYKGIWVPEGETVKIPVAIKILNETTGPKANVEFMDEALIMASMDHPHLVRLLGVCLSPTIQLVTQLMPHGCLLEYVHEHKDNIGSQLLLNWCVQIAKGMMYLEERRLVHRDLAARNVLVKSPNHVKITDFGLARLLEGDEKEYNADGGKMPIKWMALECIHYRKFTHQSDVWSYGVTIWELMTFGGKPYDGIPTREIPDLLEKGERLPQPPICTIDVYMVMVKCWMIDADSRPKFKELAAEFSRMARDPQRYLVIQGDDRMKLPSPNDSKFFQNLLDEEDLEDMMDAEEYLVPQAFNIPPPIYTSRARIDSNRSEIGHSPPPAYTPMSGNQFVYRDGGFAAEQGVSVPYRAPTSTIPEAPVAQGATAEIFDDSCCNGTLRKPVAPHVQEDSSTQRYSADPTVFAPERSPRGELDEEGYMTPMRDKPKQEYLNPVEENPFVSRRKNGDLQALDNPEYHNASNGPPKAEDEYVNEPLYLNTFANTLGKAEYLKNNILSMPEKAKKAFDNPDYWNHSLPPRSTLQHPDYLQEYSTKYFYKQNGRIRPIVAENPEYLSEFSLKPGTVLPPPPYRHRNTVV

With `COc1cc2ncnc(Nc3ccc(C)c(O)c3)c2cc1OC`, the inhibition in assay [1] was found to be 41.4%; in assay [2], 6.58%; in [3] it was 2.9%; in [4] it was 8.74%; in [5], 36.9%; in assay [6] it was 7.8%. Moreover, the inhibition in assay [7] came out at 26.3%; in [8], 31.7%; in [9], 68.7%; in [10], 4.24%.
As for `CN1CCN(C(=O)c2ccc(NC(=O)Nc3ccc(N(C)c4ccnc(Nc5ccc(CS(C)(=O)=O)cc5)n4)cc3)cc2)CC1`, the inhibition in [1] is 34.3%; in [2], 2.73%; in assay [3], 3.2%; in [4], 2.21%; in assay [5], 11%; in [6], 0.08%. Moreover, the inhibition worked out at 3.94% in [7], 7.39% in assay [8], 17.1% in [9] and 16.2% in assay [10].
`CCn1c(-c2nonc2N)nc2c(C#CC(C)(C)O)nc(OCCNC)cc21`: the inhibition in [1] was 8.26%; in assay [2], -3.04%; in assay [3] it was 4%; in [4] it was 2.31%; in [5] it was 2.13%; in assay [6], 0.68%. Moreover, the inhibition was 3.83% in assay [7], 4.11% in [8], 7.02% in assay [9] and -0.15% in assay [10].
`Oc1cccc(-c2nc(-c3ccccc3)[nH]c2-c2ccncc2)c1`: the inhibition in [1] came to 26.1%; in assay [2], 9.06%; in assay [3], 19.3%; in [4], 6.41%; in [5], 9.99%; in assay [6] it was 4.55%. Further, the inhibition came to 3.87% in [7], 12.6% in assay [8], 19.4% in [9] and 3.43% in [10].
With `NS(=O)(=O)c1ccc(Nc2cc(-c3cccc(O)c3)n[nH]2)cc1`, the inhibition is 12.4% in [1]; 8.13% in [2]; 1.98% in assay [3]; 1.74% in assay [4]; 4.14% in [5]; 1.73% in assay [6]. Further, the inhibition in assay [7] is -4.93%; in assay [8] it was 14.3%; in [9] it was 14.3%; in assay [10] it was 2.71%.
Turning to `COc1cc(Nc2nccc(-c3cnn4ncccc34)n2)cc(OC)c1`, the inhibition is 40.2% in [1]; 3.58% in [2]; -3.61% in assay [3]; 2.69% in [4]; 25.6% in assay [5]; 2.17% in assay [6]. Moreover, the inhibition was -0.98% in [7], 5.96% in assay [8], 8.81% in assay [9] and 11.1% in assay [10].
On to `CCS(=O)(=O)c1ccc(OC)c(Nc2ncc(-c3cccc(OC)c3)o2)c1`, for which the inhibition was 24.3% in assay [1]; 3.22% in [2]; 2.36% in [3]; 3.32% in assay [4]; 11.9% in assay [5]; -0.52% in assay [6]. Besides, the inhibition in assay [7] was 0.18%; in assay [8], 10.5%; in assay [9], 22.1%; in assay [10], -0.2%.
As for `Cc1ccc(NC(=O)CC2CC2)cc1-c1ccc(C(=O)NCC2CC2)cc1`, the inhibition in assay [1] is 11.6%; in assay [2], 4.23%; in assay [3] it was 3.77%; in assay [4], 0.66%; in [5], 3.43%; in assay [6], 0.13%. Moreover, the inhibition in [7] was 3.41%; in assay [8] it was 6.43%; in assay [9] it was 8.12%; in assay [10], 4.27%.

What is called inhibition is the change of the read-out against control, counted positive when it falls.
